Twelve molecules from PubChem BioAssay (NCATS) can be followed below.

Records with an inconclusive call do not appear. Activity calls are given as the source filed them. Calls come from the whole dose curve.
Potency is the fitted concentration of half-maximal effect.

The target of the first experiment is Nucleoprotein (Lymphocytic choriomeningitis virus (strain Armstrong)) (UniProt P09992). Briefly: qHTS for Inhibitors of the Functional Ribonucleoprotein Complex (vRNP) of Lymphocytic Choriomeningitis Arenaviruses (LCMV): LCMV Primary Screen - GLuc reporter signal (AID 1347086). For activity change, negative = inhibition: % is set by controls: 0 for no effect and ±100 for the full control effect. Note: nearly all actives have a fitted effect of over 70% in size. Particulars: LCMV minigenome vRNP cell assay, Gaussia luciferase reporter; series mostly up to 57.5 µM; activity change, negative = inhibition: at the top concentration. Background: qHTS replaces the single test concentration by a dilution series.
Sequence of Nucleoprotein (Lymphocytic choriomeningitis virus (strain Armstrong)) (P09992 whole entry, looked up): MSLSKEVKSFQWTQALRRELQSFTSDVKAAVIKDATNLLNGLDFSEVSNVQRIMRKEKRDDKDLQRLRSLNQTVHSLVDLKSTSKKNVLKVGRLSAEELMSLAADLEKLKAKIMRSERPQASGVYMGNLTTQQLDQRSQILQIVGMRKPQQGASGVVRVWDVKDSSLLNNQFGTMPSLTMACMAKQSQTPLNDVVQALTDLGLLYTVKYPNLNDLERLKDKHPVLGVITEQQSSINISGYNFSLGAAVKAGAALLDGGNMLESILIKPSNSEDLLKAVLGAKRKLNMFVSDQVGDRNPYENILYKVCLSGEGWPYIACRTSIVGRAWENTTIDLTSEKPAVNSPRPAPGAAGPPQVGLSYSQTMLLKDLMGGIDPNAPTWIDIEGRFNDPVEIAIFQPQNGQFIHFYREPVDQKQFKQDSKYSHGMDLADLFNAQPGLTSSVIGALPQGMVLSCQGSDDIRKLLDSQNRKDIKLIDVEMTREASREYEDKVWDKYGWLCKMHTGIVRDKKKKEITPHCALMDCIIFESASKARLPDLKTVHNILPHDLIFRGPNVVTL
Regarding `Nc1nc(Cl)nc2c1ncn2[C@@H]1O[C@H](COP(=O)(O)OP(=O)(O)OP(=O)(O)O)[C@@H](O)[C@H]1O`, the “activity change, negative = inhibition” value was 41.6% (inactive).

Take `COc1cc2c(Nc3ccc(Cl)c(Cl)c3F)ncnc2cc1OCC1C[C@@H]2CN(C)C[C@H]2C1`: the Potency is 2.43 µM (active).

Regarding `C=C1C(=O)O[C@H]2[C@H]1[C@H](OC(=O)/C(C)=C\C)C[C@]1(CO1)[C@@H]1[C@H](OC(C)=O)C=C(C)[C@]21O`, the “activity change, negative = inhibition” value was -11.7% (inactive).

Consider `COc1cc(C(=O)O[C@H]2C/C(C)=C/CC[C@@]3(C)O[C@@H]3[C@H](O)[C@@H]2C(C)C)cc(OC)c1OC`, for which the “activity change, negative = inhibition” value is -7.57% (inactive).

For `C[C@@H]1C(=O)O[C@H]2[C@H](O)[C@@]34[C@H]5CC(C(C)(C)C)[C@]36[C@H](OC(=O)[C@H]6O)O[C@]4(C(=O)O5)[C@@]12O` (stereo partly specified), the “activity change, negative = inhibition” value is 2.76% (inactive).

Test system in a further experiment: not listed separately
Briefly: Cytotoxicity counterscreen for inhibitors of SARS-CoV-2 cell entry (AID 1645845). For activity change, negative = cytotoxicity: % is set by controls: 0 for no effect and ±100 for the full control effect. Note: nearly all actives have a fitted effect of over 50% in size. Conditions: cell viability (SARS-CoV-2 entry assay cells); series mostly up to 57.1 µM; activity change, negative = cytotoxicity: at the top concentration; outcome: at the top concentration. The procedure, abridged: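 HEK293-ACE2 cells (Expi293F stably expressing human ACE2) seeded overnight, then compound for 1 h plus 48 h at 37C. Viability as ATP content by luminescence; normalized to wells with cells and media-only wells.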
On the technique in general: The purpose of a counterscreen is to sort out artefacts and off-target activity.
Regarding `CCc1ccc(/C=C2/SC(=S)NC2=O)cc1`, the Potency is 10 µM (active).

With `O=C1c2c(O)cc(O)cc2OC(c2ccc(O)c(O)c2)C1O` (stereo unspecified), the “activity change, negative = cytotoxicity” value is 0.21% (inactive).

Take `O=C1NC(O)CCN1[C@@H]1O[C@H](CO)[C@H](O)[C@H]1O` (stereo partly specified): the “activity change, negative = cytotoxicity” value is -4.17% (inactive).

In the case of `CC(C)C[C@H](NC(=O)CNC(=O)c1cc(Cl)ccc1Cl)B1OC(=O)CC(CC(=O)O)(C(=O)O)O1` (stereo partly specified), the Potency was 0.891 µM (active).

Test system in a further experiment: not listed separately
Briefly: Primary qHTS to identify inhibitors of SARS-CoV-2 cell entry (AID 1645846). Note: nearly all actives have a fitted effect of over 45% in size. Particulars: SARS-CoV-2 pseudovirus cell entry assay, luminescence; activity change, negative = inhibition: at 57.1 µM (top of the series) unless noted; series mostly up to 57.1 µM; outcome: at the top concentration. The procedure, abridged:
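Data are normalized to wells receiving SARS-CoV-2-S pseudoparticles and those given bald particles. Entry signal was luciferase luminescence in stable hACE2 Expi293F cells, 48 hr post-infection, after 1 hr compound pretreatment.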
As for `CN1CCc2c(c3ccccc3n2Cc2ccc(C(=O)NO)cc2)C1`, the activity change, negative = inhibition is -18.9%.

For the molecule `CCc1ccc(/C=C2/SC(=S)NC2=O)cc1`, the Potency was 31.6 µM (active).

Regarding `O=C1c2c(O)cc(O)cc2OC(c2ccc(O)c(O)c2)C1O` (stereo unspecified), the activity change, negative = inhibition is 4.53%.

Take `O=C1NC(O)CCN1[C@@H]1O[C@H](CO)[C@H](O)[C@H]1O` (stereo partly specified): the activity change, negative = inhibition was -26.7%.

Regarding `CCN(CC)CCCCNc1ncc2c(n1)N(C)C(=O)N(c1c(Cl)c(OC)cc(OC)c1Cl)C2`, the Potency was 6.31 µM (active).

With `N#CNC(=NCCCCCCOc1ccc(Cl)cc1)Nc1ccncc1`, the activity change, negative = inhibition is -97%.

In the case of `CC(C)C[C@H](NC(=O)CNC(=O)c1cc(Cl)ccc1Cl)B1OC(=O)CC(CC(=O)O)(C(=O)O)O1` (stereo partly specified), the activity change, negative = inhibition was -99.4%.
